Assay results taken from the supplement of paper PMC8007513.
Where a name gives a salt, the structure may show the parent alone. ± gives the standard error. About 130 (10%) of roughly 1,300 compounds showed an effect of 50% or more. The list comes from a sample in which strong results are over-represented; it also holds similar structures and randomly drawn compounds.

Tested on: Trichoderma virens ATCC 9645
Experiment: growth yield (OD600) with compound + IPBC relative to untreated control; higher = less growth inhibition
Details: compound concentration: 100 uM, IPBC concentration: 200 ng/ml
Procedure, shortened: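 Plates were read for OD600 at 40 h and 72 h after Trichoderma virens ATCC 9645 spores (15,000 spores ml^−1 in potato dextrose broth) were grown at 30 °C with library compounds at 100 μM final, with or without a biocide at 200 ng ml^−1. Growth is stated relative to the control with neither agent, as the mean of duplicate screens.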

CN1CCC2(C)c3cc(O)ccc3N(C)C12 (single isomer, unassigned; (-)) [(-)-Eseroline fumarate salt] + CCCCNC(=O)OCC#CI [3-iodo-2-propynyl butylcarbamate (IPBC)]
growth yield (40 h): 85 ± 4.9%
growth yield (72 h): 90.6 ± 2.1%

C[C@@H](c1ncncc1F)[C@](O)(Cn1cncn1)c1ccc(F)cc1F [Voriconazole] + CCCCNC(=O)OCC#CI [3-iodo-2-propynyl butylcarbamate (IPBC)]
growth yield (40 h): 5.24 ± 0.16%
growth yield (72 h): 4.09 ± 0.1%

COc1ccc(CN2CCNCC2)c(OC)c1OC [Trimetazidine dihydrochloride] + CCCCNC(=O)OCC#CI [3-iodo-2-propynyl butylcarbamate (IPBC)]
growth yield (40 h): 85 ± 2.1%
growth yield (72 h): 91.87 ± 0.42%

C=CC[C@]1(O)CC[C@H]2[C@@H]3CCC4=CC(=O)CCC4=C3C=C[C@@]21C [Altrenogest] + CCCCNC(=O)OCC#CI [3-iodo-2-propynyl butylcarbamate (IPBC)]
growth yield (40 h): 96.6 ± 1.6%
growth yield (72 h): 93.8 ± 2.3%

CO[C@H]1/C=C/O[C@@]2(C)Oc3c(C)c(O)c4c(O)c(c(/C=N/N5CCN(C)CC5)c(O)c4c3C2=O)NC(=O)/C(C)=C\C=C\[C@H](C)[C@H](O)[C@@H](C)[C@@H](O)[C@@H](C)[C@H](OC(C)=O)[C@@H]1C [Rifampicin] + CCCCNC(=O)OCC#CI [3-iodo-2-propynyl butylcarbamate (IPBC)]
growth yield (40 h): 89 ± 7%
growth yield (72 h): 93.8 ± 3.6%

Oc1cc(Cl)ccc1Oc1ccc(Cl)cc1Cl [Triclosan] + CCCCNC(=O)OCC#CI [3-iodo-2-propynyl butylcarbamate (IPBC)]
growth yield (40 h): 3.02 ± 0.16%
growth yield (72 h): 2.2 ± 0.1%

CNC(C)CCC=C(C)C (stereo not drawn) [Isometheptene mucate] + CCCCNC(=O)OCC#CI [3-iodo-2-propynyl butylcarbamate (IPBC)]
growth yield (40 h): 101 ± 16%
growth yield (72 h): 101 ± 8.4%

CC(C)n1c(/C=C/C(O)CC(O)CC(=O)O)c(-c2ccc(F)cc2)c2ccccc21 (stereo not drawn) [Fluvastatin sodium salt] + CCCCNC(=O)OCC#CI [3-iodo-2-propynyl butylcarbamate (IPBC)]
growth yield (40 h): 13.8 ± 0.48%
growth yield (72 h): 33.9 ± 0.52%

CC(C)c1c(C(=O)Nc2ccccc2)c(-c2ccccc2)c(-c2ccc(F)cc2)n1CC[C@@H](O)C[C@@H](O)CC(=O)O [Atorvastatin] + CCCCNC(=O)OCC#CI [3-iodo-2-propynyl butylcarbamate (IPBC)]
growth yield (40 h): 69.3 ± 2.2%
growth yield (72 h): 79.5 ± 1.3%

CCCCCN(C)CCC(O)(P(=O)(O)O)P(=O)(O)O [Ibandronate sodium] + CCCCNC(=O)OCC#CI [3-iodo-2-propynyl butylcarbamate (IPBC)]
growth yield (40 h): 87.84 ± 0.48%
growth yield (72 h): 96.8 ± 0.94%

Cc1c(OCC(F)(F)F)ccnc1C[S+]([O-])c1nc2ccccc2[nH]1 (stereo not drawn) [Lansoprazole] + CCCCNC(=O)OCC#CI [3-iodo-2-propynyl butylcarbamate (IPBC)]
growth yield (40 h): 68.1 ± 2.1%
growth yield (72 h): 91.87 ± 0.21%

CC[N+](C)(CC)CCC[n+]1c(-c2ccccc2)c2cc(N)ccc2c2ccc(N)cc21 [Propidium iodide] + CCCCNC(=O)OCC#CI [3-iodo-2-propynyl butylcarbamate (IPBC)]
growth yield (40 h): 8.1 ± 5.6%
growth yield (72 h): 12.7 ± 0.32%

OC(Cn1cncn1)(Cn1cncn1)c1ccc(F)cc1F [Fluconazole] + CCCCNC(=O)OCC#CI [3-iodo-2-propynyl butylcarbamate (IPBC)]
growth yield (40 h): 57.7 ± 5.9%
growth yield (72 h): 75.2 ± 8.5%

O=P(O)(O)C(O)(Cn1ccnc1)P(=O)(O)O [Zoledronic acid hydrate] + CCCCNC(=O)OCC#CI [3-iodo-2-propynyl butylcarbamate (IPBC)]
growth yield (40 h): 102 ± 6.3%
growth yield (72 h): 105 ± 4.3%

COc1ccc(CCN)cc1OC [Homoveratrylamine] + CCCCNC(=O)OCC#CI [3-iodo-2-propynyl butylcarbamate (IPBC)]
growth yield (40 h): 89.3 ± 5.4%
growth yield (72 h): 91.1 ± 6.4%

O=C(Cn1ccnc1[N+](=O)[O-])NCCO [Etanidazole] + CCCCNC(=O)OCC#CI [3-iodo-2-propynyl butylcarbamate (IPBC)]
growth yield (40 h): 91.3 ± 3.3%
growth yield (72 h): 92.2 ± 3.9%

C[C@H](CCC(=O)O)[C@H]1CC[C@H]2[C@@H]3[C@@H](O)C[C@@H]4C[C@H](O)CC[C@]4(C)[C@H]3CC[C@]12C [Urosiol] + CCCCNC(=O)OCC#CI [3-iodo-2-propynyl butylcarbamate (IPBC)]
growth yield (40 h): 104 ± 12%
growth yield (72 h): 99.7 ± 5.1%

C#CCN(C)CCCOc1ccc(Cl)cc1Cl [Clorgyline hydrochloride] + CCCCNC(=O)OCC#CI [3-iodo-2-propynyl butylcarbamate (IPBC)]
growth yield (40 h): 60.36 ± 0.32%
growth yield (72 h): 87.2 ± 2.2%

COc1cc([S+](C)[O-])ccc1-c1nc2cccnc2[nH]1 (stereo not drawn) [Sulmazole] + CCCCNC(=O)OCC#CI [3-iodo-2-propynyl butylcarbamate (IPBC)]
growth yield (40 h): 110 ± 9.8%
growth yield (72 h): 107 ± 4.2%

N[C@@H](C(=O)N[C@@H]1C(=O)N2C(C(=O)O)=C(Cl)CS[C@H]12)c1ccccc1 [Cefaclor hydrate] + CCCCNC(=O)OCC#CI [3-iodo-2-propynyl butylcarbamate (IPBC)]
growth yield (40 h): 92.9 ± 8.1%
growth yield (72 h): 96.7 ± 4%

CN1[C@@H]2CC[C@H]1C[C@@H](OC(c1ccccc1)c1ccccc1)C2 [Benztropine mesylate] + CCCCNC(=O)OCC#CI [3-iodo-2-propynyl butylcarbamate (IPBC)]
growth yield (40 h): 84.7 ± 2.1%
growth yield (72 h): 96.1 ± 4.4%

O=C(O)C[C@H](O)C[C@H](O)/C=C/c1c(C2CC2)nc2ccccc2c1-c1ccc(F)cc1 [Pitavastatin calcium] + CCCCNC(=O)OCC#CI [3-iodo-2-propynyl butylcarbamate (IPBC)]
growth yield (40 h): 14 ± 2.2%
growth yield (72 h): 39.4 ± 3.4%

Nc1nc(=O)c2nc(CNc3ccc(C(=O)N[C@@H](CCC(=O)O)C(=O)O)cc3)cnc2[nH]1 [Folic acid] + CCCCNC(=O)OCC#CI [3-iodo-2-propynyl butylcarbamate (IPBC)]
growth yield (40 h): 84.82 ± 0.32%
growth yield (72 h): 91.03 ± 0.84%

CC(O)(CS(=O)(=O)c1ccc(F)cc1)C(=O)Nc1ccc(C#N)c(C(F)(F)F)c1 (stereo not drawn) [Bicalutamide] + CCCCNC(=O)OCC#CI [3-iodo-2-propynyl butylcarbamate (IPBC)]
growth yield (40 h): 94 ± 12%
growth yield (72 h): 97.5 ± 6.5%
